Experimental findings from PubChem BioAssay (EPA / NIEHS) are described below.

SMILES strings stand for the structures. Several values for one entry are separate records, joined by “and”; a condition that tells them apart may be missing. Equal values may be shown once. Results filed as inconclusive are left out. The source holds several records for some structures; these can differ, active in one and inactive in another. Activity calls are given as the source filed them. The calls were made as follows: active = hit-call score of the fitted dose curve at least 0.9, where 1 is the maximum; inconclusive = response in the unintended direction; inactive = score below 0.9.

In general, AC50 refers to the midpoint of the concentration-response curve, whichever way the signal moves.

Assay [1] is described as follows: ATG_XTT_Cytotoxicity: Cytotoxicity Assessment in the Attagene TRANS-FACTORIAL HepG2 Assay (AID 2283584).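 As to AC50: cells exposed to compound for 24 h before reading; active means loss of viability signal versus DMSO baseline.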 The method in brief: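 Cells: human HepG2, transiently transfected with MRTU reporter constructs. Exposure 24 h. Readout: XTT, cell number. Baseline/neg ctrl DMSO; loss-of-signal scored.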
The nature of assay [2]: TOX21_p53_BLA_p2_viability: Viability Assessment in the Tox21 HCT-116 p53 Agonism Beta-lactamase Assay, Phase 2 (AID 2283591).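 Also: compound exposure lasted 16 h at 37 °C; actives lower the ATP signal meaning cytotoxicity.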 The method in brief:
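HCT-116 p53-bla cells (4000/well) rested 5 h at 37C, then received compounds in DMSO (217-fold dilution) for 16 h at 37C, 5% CO2. After the CCF4 read, CellTiter-Glo was added; ATP luminescence was read after 30 min at room temperature.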

The target of assay [3] is Cellular tumor antigen p53 (Homo sapiens) (UniProt P04637). Description: TOX21_p53_BLA_p2_ratio: Tox21 HCT-116 p53 Agonism Beta-lactamase Assay, Ratio, Phase 2 (AID 2283592). An outline of the steps:
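HCT116 p53-bla; 4000 cells/well; 5 h pre-incubation; cpd in DMSO, 217-fold dilution; 16 h 37C/5% CO2; CCF4-AM 2 h RT; Ex 405, Em 460/530 ratio; DMSO = baseline; positive fitting direction.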

Assay [4] is described as follows: TOX21_p53_BLA_p3_viability: Viability Assessment in the Tox21 HCT-116 p53 Agonism Beta-lactamase Assay, Phase 3 (AID 2283593).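 Also: cells exposed to compound for 16 h before reading.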 An outline of the steps: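 HCT-116 cells (4000/well) rested 5 h at 37C, then got DMSO compounds by pin tool (217-fold dilution) for 16 h at 37C, 5% CO2. After the bla read, CellTiter-Glo was added and luminescence read at 30 min, room temperature.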

Assay [5] deals with Cellular tumor antigen p53 (Homo sapiens) (UniProt P04637). Description: TOX21_p53_BLA_p3_ratio: Tox21 HCT-116 p53 Agonism Beta-lactamase Assay, Ratio, Phase 3 (AID 2283596). The method in brief: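 HCT116 p53-bla cells (4000/well) given compound in DMSO (217-fold dilution) after 5 h, incubated 16 h at 37C. CCF4-AM substrate 2 h at room temperature; 460/530 nm emission ratio, gain fitted against DMSO.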
Cellular tumor antigen p53 (Homo sapiens), sequence (P04637 whole entry, looked up): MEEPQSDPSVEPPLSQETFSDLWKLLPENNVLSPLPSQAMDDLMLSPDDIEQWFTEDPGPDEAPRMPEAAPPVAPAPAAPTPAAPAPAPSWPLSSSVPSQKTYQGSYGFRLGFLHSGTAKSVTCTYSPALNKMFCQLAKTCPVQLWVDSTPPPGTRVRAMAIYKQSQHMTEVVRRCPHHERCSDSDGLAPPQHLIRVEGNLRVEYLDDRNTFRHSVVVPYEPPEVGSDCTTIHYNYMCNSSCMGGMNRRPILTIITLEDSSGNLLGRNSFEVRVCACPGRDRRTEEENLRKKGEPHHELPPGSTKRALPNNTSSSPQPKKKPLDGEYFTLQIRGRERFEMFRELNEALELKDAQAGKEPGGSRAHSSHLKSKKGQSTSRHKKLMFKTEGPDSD

For the molecule `CCC(C)(C#N)N=NC(C)(C#N)CC` (configuration not stated), the molecule was called inactive in assay [1], in assay [2], in assay [3] and in assay [4].
Turning to `CN(C)c1ccc(N=O)cc1`, the result in assay [1], in assay [3] and in assay [5] was inactive. For the same molecule, the AC50 in assay [2] was 70.1 µM (active) and 70.5 µM (active); in assay [3], 75.7 µM (active); in assay [4] it was 88.2 µM (active) and 80.8 µM (active).
Consider `CNC(=O)O/N=C/C(C)(C)S(C)(=O)=O`, for which the outcome in assay [1], in assay [2] and in assay [3] was inactive.
For the molecule `Cc1cc(Cl)ccc1N`, the result in assay [1] was inactive.
For the molecule `CCN(CCO)CCO`, the call in assay [1] and in assay [2] was inactive.
As to `BrCCCCBr`, the call in assay [1], in assay [2] and in assay [3] was inactive.
`Cc1cc(Cl)ccc1OCCCC(=O)O`: the call in assay [1], in assay [2], in assay [3], in assay [4] and in assay [5] was inactive.
As for `Nc1nc(=S)[nH][nH]1`, the call in assay [1], in assay [2] and in assay [3] was inactive.
With `C[C@]12CC[C@@H](O)C[C@@H]1CC[C@@H]1[C@@H]2CC[C@]2(C)C(=O)CC[C@@H]12`, the result in assay [1] was inactive.
As to `O=C(CCl)NCO`, the call in assay [1], in assay [2] and in assay [3] was inactive.
`O=C(O)CC(O)(CC(=O)O)C(=O)O`: the result in assay [1], in assay [2], in assay [3], in assay [4] and in assay [5] was inactive.
`CCCCC(CC)COC(=O)Cl` (configuration not stated): the molecule was called inactive in assay [1].
As for `C[CH2][Hg][S]c1ccccc1C(=O)O`, the result in assay [1] and in assay [3] was inactive. In addition, the AC50 in assay [2] is 32 µM (active) and 18.4 µM (active); in assay [3], 2.74 µM (active); in assay [4], 46.1 µM (active) and 6.74 µM (active); in assay [5], 221 nM (active) and 970 nM (active).
In the case of `C=CCN=C=S`, the molecule was called inactive in assay [1], in assay [2], in assay [3], in assay [4] and in assay [5].
As for `CN(C)[C@@H]1C(=O)C(C(N)=O)=C(O)[C@@]2(O)C(=O)C3=C(O)c4c(O)ccc(Cl)c4[C@@](C)(O)[C@H]3C[C@@H]12`, the result in assay [1] and in assay [2] was inactive.
On to `Cc1c([N+](=O)[O-])c(C)c([N+](=O)[O-])c(C(C)(C)C)c1[N+](=O)[O-]`, for which the outcome in assay [1] and in assay [2] was inactive.
On to `CC1(C)[C@H](C(=O)O[C@H](C#N)c2cccc(Oc3ccccc3)c2)[C@@H]1/C=C(\Cl)C(F)(F)F`, for which the call in assay [1], in assay [2], in assay [3] and in assay [4] was inactive.
Turning to `O=C(Nc1ccc(Br)cc1)c1cc(Br)cc(Br)c1O`, the molecule was called inactive in assay [1] and in assay [2]. Moreover, the half-maximal activity concentration (AC50) in assay [2] was 391 nM (active); in assay [3] it was 1.15 µM (active) and 272 nM (active) and 3.12 µM (active); in assay [4], 1.12 µM (active) and 641 nM (active) and 1.79 µM (active); in assay [5], 255 nM (active) and 198 nM (active) and 1.8 µM (active).
For the molecule `CCOP(=S)(OCC)SCSc1cc(Cl)ccc1Cl`, the outcome in assay [1], in assay [2], in assay [3] and in assay [4] was inactive.
Turning to `Clc1cnc(Oc2ccc(Oc3ncc(Cl)cc3Cl)cc2)c(Cl)c1`, the call in assay [1], in assay [2], in assay [3] and in assay [4] was inactive.
As for `O=[N+]([O-])c1ccc(Cl)c([N+](=O)[O-])c1`, the AC50 in assay [1] is 20.2 µM (active); in assay [2], 45.5 µM (active) and 39.7 µM (active); in assay [3], 75.5 µM (active); in assay [4], 86.3 µM (active) and 41.1 µM (active). Besides, the outcome in assay [3] and in assay [5] was inactive.
`BrCc1ccc(Br)cc1`: the result in assay [1], in assay [2], in assay [3] and in assay [4] was inactive.
For the molecule `O=c1oc2ccccc2c(O)c1C(CC(O)c1ccc(-c2ccc(Br)cc2)cc1)c1ccccc1` (configuration not stated), the result in assay [1], in assay [2], in assay [3] and in assay [4] was inactive. Further, the AC50 in assay [2] is 6090 nM (active); in assay [4], 15.2 µM (active); in assay [5], 43.4 µM (active) and 22.3 µM (active).
